Bioassay records deposited in PubChem by National Center for Advancing Translational Sciences (NCATS).
IL2 activator: activators of IL-2; AID 652025; activation, % (series mostly up to about 46 µM); 360,000 compounds, 0.065% hits; IL-2 activation reporter assay, cell-based qHTS; stimulated with anti-CD3/CD4/CD28 beads; in transgenic mouse T cells; in the data active means activation above about 50%; inconclusive means mostly about 30% to 49%
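Unstimulated transgenic mouse T cells; 60-min compound exposure; bead-based TCR/CD4/CD28 stimulation; 18 h culture, 37 degrees C; dual fluorescence (EGFP, DsRed) plate cytometry.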
TCR activator: activators of T cell receptors; primary human leukocytes, anti-CD3, IL-2 HTRF, 48 h; Potency, µM (doses to about 9.22 µM), most hits filed as activators; 330,000 tested, under 10 active; AID 504894
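HTRF read-out of IL-2 secretion: europium cryptate donor excited at 320nm, d2 acceptor emission at 665nm. Cells were primary human leukocytes incubated 48 hr with compounds and a-CD3 beads, supplying TCR signal only.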
BRCA1 expr act: increases BRCA1 expression. MCF7-BRCA1-FFLuc reporter, luminescence, 48 h; response scale: scaled: vehicle 0%, 10 µM genistein 100%. Potency, µM (top dose mostly 46.1 µM), actives largely listed as activators. 380,000 compounds, 1.1% hits. AID 624202; further: nearly all actives have a fitted effect of over 80% in size
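Cells: MCF7-BRCA1-FFLuc, 2000/well. Exposure: 48 h, 37 °C, 5% CO2. Read: luminescence, 15 min post-substrate. Controls: genistein 10 microM (maximal activation), DMSO (neutral).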
p53 reactivator: re-activators of mutant p53. Potency, µM (top dose mostly 92.2 µM), usual class: activators. AID 504706. 320,000 compounds, 0.063% hits. H1299 p53-A138V BP100-luciferase reporter, luminescence, 24 h; further: nearly all actives have a fitted effect of over 45% in size
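p53-null H1299 cells stably carrying temperature-sensitive p53-A138V and a BP100-luciferase reporter were pinned with compounds (4-point, 1:5 series) and held 24 hrs at 37 deg C. Luminescence was read 10 min after detection reagent.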
uPA surface inh: inhibitors of cell surface uPA generation; AID 540303; Potency, µM (highest dose often 38.3 µM), most hits filed as inhibitors; 330,000 compounds, 0.31% hits; cell surface uPA generation assay, qHTS; active means well fitted inhibition curve with a large enough effect; inconclusive means small, poorly fitted or top-dose-only effect; inactive means no such curve, though single readings can be large or run the other way; tested in mouse RAW 264.7 cells; further: nearly all actives have a fitted effect of over 55% in size
Hits are given with their value; . = inactive; ? = inconclusive; / = no result shown; [ ] = dose if it differs, or a comment. This is a sample that favours compounds with a hit; in the whole collection about 1.4% have one here. Unless noted, the call rests on the fitted dose curve; in most records, active means well fitted curve in the direction sought with a large enough effect; inconclusive means small, poorly fitted or top-dose-only effect, or another doubt; inactive means no such curve, though single readings can be large; an effect the other way counts as inactive or inconclusive.

SMILES | IL2 activator | TCR activator | BRCA1 expr act | p53 reactivator | uPA surface inh
CC(C)(C)OC(=O)NCCCCCNC(=O)c1[nH]cnc1C(=O)Nc1ccc(Cl)cc1 | . | . | . | . | 6.3µM
CC(NC(=O)C1CC1)C(c1cccs1)N1CCN(c2ccccc2)CC1 (centres undefined) | . | . | . | . | .
Cc1[nH]n(C(N)=S)c(=O)c1N=Nc1ccc(Br)cc1 | . | . | 4.47µM | ? | .
O=C(N/N=C/c1ccc([N+](=O)[O-])o1)c1ccc2c(c1)OCO2 | . | . | . | . | 4.47µM
CC(Oc1ccccc1)C(=O)Nc1ccc(OCc2cc(=O)n3ccsc3n2)cc1 (centres undefined) | / | / | . | / | /
COc1ccc(NC(=O)NC(=O)c2ccccc2)cc1 | . | . | 1.12µM | ? | .
O=C(CSC1=NCCS1)N1CCc2ccccc21 | . | . | 3.2µM | ? | .
Cc1nc2cc(-c3ccc(Br)cc3)[nH]n2c(=O)c1Cl | . | . | 4.47µM | . | .
Fc1ccc(-c2cnn3c(-c4cccs4)ccnc23)cc1 | 106.1 | . | . | ? | .
COc1ccc2c(c1OC)C(=O)N1c3ccccc3C(=O)N(Cc3ccco3)C21 (centres undefined) | / | / | . | / | /
Cc1ccc(NC(=O)C2CCCN(S(=O)(=O)c3ccc4c(c3)CCCC(=O)N4)C2)cc1N(C)C (centres undefined) | / | / | . | / | /
O=C(NCc1ccccn1)Nc1cccc(Cl)c1 | . | . | 12.6µM | ? | .
CNc1ccc(/C=C\CCCO)cn1 | . | / | 10µM | / | /
O=C(Cc1ccccc1)N/N=C/c1ccc2c(c1)OCO2 | . | . | 1.26µM | . | .
COc1cccc(C(=O)N(Cc2nc(-c3ccc(Cl)cc3)no2)C(C)C)c1OC | / | / | . | / | /
Cc1ccc(CNC(=O)c2ccc(C)s2)cc1 | . | . | 12.6µM | / | .
COc1ccc(C(=O)Nc2nc(-c3nnn(-c4ccc(F)cc4F)c3C)ns2)cc1 | / | / | . | / | /
CCOCCOC(=O)c1[nH]c2c(c1C)C(=O)CC(c1ccc(OC)c(OC)c1)C2 (centres undefined) | . | . | . | . | .
N/C(=N\OC(=O)c1ccc(Cl)cc1)c1ccc(Cl)cc1 | . | . | 11µM | ? | .
COc1cc(CN2CCc3ccccc3C2)cc([N+](=O)[O-])c1O | . | . | . | . | .
Cc1cc(NC(=O)Cc2ccccc2)cc(-c2nc3ccccc3o2)c1O | / | / | . | / | /
O=C1CC(c2ccco2)CC2=C1C(c1ccncc1)n1nc(C(F)(F)F)nc1N2 (centres undefined) | / | / | . | / | /
COc1ccc(Cl)cc1NC(=O)CN(c1cccc(C)c1C)S(C)(=O)=O | / | / | . | / | /
Clc1ccccc1CSc1nc2ccncc2[nH]1 | . | . | ? | ? | 3.98µM
Cc1ccc(C(=O)Nc2nc3ccc(S(C)(=O)=O)cc3s2)o1 | . | . | ? | ? | .
SMILES | IL2 activator | TCR activator | BRCA1 expr act | p53 reactivator | uPA surface inh
CCCN1CNc2c(c(=O)[nH]c(=S)n2CCc2ccc(Cl)cc2Cl)C1 | / | / | . | / | /
O=C(NCc1ccco1)c1cc(-c2ccc(F)cc2)on1 | . | / | 8.91µM | ? | /
CC(=O)c1ccc(N=Nc2ccc(N)cc2)cc1 | . | . | . | . | 3.98µM
Nc1cc(Cl)nc(N/N=C/c2ccc([N+](=O)[O-])cc2)n1 | . | . | . | . | .
COc1ccccc1/C=C/C=N/NC(=O)c1cnccn1 | . | . | . | . | .
N#Cc1ccccc1Oc1ccc(S(=O)(=O)N2CCCCC2)cn1 | . | . | 10µM | . | .
CC1(C)CC(=O)c2c(O)cc(OCc3ccc(Br)cc3)cc2O1 | . | . | 3.55µM | ? | /
COc1cc2c(cc1OC)CN(C(=O)c1cccs1)CC2 | . | . | . | . | .
COC(=O)/C=C/C(=O)N1CCN(c2ccccc2)CC1 | . | . | . | ? | .
CC1CCc2sc(C(=O)NCc3ccc(F)cc3)cc2C1 (centres undefined) | . | . | . | . | .
O=C(c1ccc(F)cc1)c1ccc(N2CCCC2)cc1 | . | . | 3.16µM | ? | .
CCOC(=O)CC(=O)Nc1ccc(C(=O)OCC)cc1 | . | . | . | . | .
CCc1cccc(C)c1NC(=O)C(CC)n1ncn2c(cc3cc(C)ccc32)c1=O (centres undefined) | / | / | . | / | /
C/C(=N\NC(=O)c1csc(C)c1C)c1ccc(C)s1 | . | . | 10µM | ? | .
CC(C)c1ccc(C2N=C(N)Nc3nc4ccccc4n32)cc1 (centres undefined) | / | / | . | / | /
N#C/C(=C\c1ccc(C(=O)O)cc1)c1nc2sc3c(c2c(=O)[nH]1)CCCC3 | 300.6 | . | . | . | .
NC(=O)C1CCN(Cc2ccc(OCc3ccccc3)cc2)CC1 | . | / | 11µM | . | .
CCc1cc(C(=O)OC)c(NC(=O)c2ccoc2C)s1 | . | . | . | . | .
CC(C)(C)C(=O)Nc1nnc(CCc2ccccc2)s1 | . | . | 4.5µM | . | .
CCC1(C)Cc2c(sc3nc(SC)n(Cc4ccccc4)c(=O)c23)CO1 (centres undefined) | . | . | 13µM | . | .
O=C(COc1cccnc1[N+](=O)[O-])Nc1cccc(Br)c1 | . | . | 11µM | . | .
COc1ccccc1/C=C/C(=O)NCCc1ccccn1 | . | . | 3.16µM | ? | .
CCn1c(=O)c2cc(C(=O)NC3CCC(C)CC3)sc2c2ccccc21 (centres undefined) | / | / | . | / | /
CCOC(=O)c1ccc(N/C=C/C(=O)c2ccccc2)cc1 | . | . | 12.6µM | . | .
O=C(/C=C/c1ccc2c(c1)OCO2)c1ccc(F)cc1 | . | . | . | ? | .
SMILES | IL2 activator | TCR activator | BRCA1 expr act | p53 reactivator | uPA surface inh
Cc1ccc(NC(=O)Nc2ccc3c(c2)nnn3C)cc1C | . | . | 2.8µM | . | .
O=C(COC(=O)c1c(F)cccc1Cl)NC1CCCCC1 | . | . | 11.2µM | . | .
c1ccc(CN2CCN(c3ncccn3)CC2)cc1 | . | / | . | / | .
C/C(=N\NC(=O)c1cccs1)c1cccnc1 | . | . | ? | . | .
Cc1cc2nc(C)c(Cl)c(=O)n2[nH]1 | . | . | . | . | .
CCCCC(=O)Nc1cnc(NC(=O)c2ccco2)cc1C | . | . | 11.2µM | . | .
COc1ccc2nc(/C=N/NC(=O)[C@@H]3CCCN3C(=O)OC(C)(C)C)ccc2c1 | . | . | 7.08µM | . | .
c1ccc(OCc2nnc(-c3ccccc3)o2)cc1 | . | . | 7.1µM | . | .
Cc1c(C(=O)Nc2cccc(-c3nc4ccccc4s3)c2)oc2ccc(F)cc12 | / | / | . | / | /
CN(CCCN1CCOCC1)C(=O)c1cc(COc2ccc(F)cc2F)on1 | . | . | . | . | .
COc1ccc2c(CNCCc3ccco3)c(C(=O)O)n(Cc3ccc(F)cc3)c2c1 | / | / | . | / | /
O=C(Nc1ccc([N+](=O)[O-])cc1)C(Cc1ccccc1)N1C(=O)c2cccc3cccc(c23)C1=O (centres undefined) | 159.6 | . | ? | . | .
